The record followed here is ChEMBL document CHEMBL4888484, “Replenishing the malaria drug discovery pipeline: Screening and hit evaluation of the MMV Hit Generation Library 1 (HGL1) against asexual blood stage Plasmodium falciparum ,using a nano luciferase reporter read-out” (2022).

Out of some 4,800 compounds screened, about 420 (8.8%) showed an effect of 50% or more. Shown is part of a subset that was picked to be rich in strong results.

For orientation: % Inhibition means the change of the read-out against control, counted positive when it falls.

This experiment concerns Plasmodium falciparum. Kind of experiment: Confirmatory screen in NF54 nanoGlo assay, in single point, at 2uM, 72h. The experiment is classed as functional, Erythrocyte. The settings on record: timepoint 72 hour.
In the case of `Cc1ccc2c(c1)CCCN2C(=O)CN1CC=C(c2cnn(C)c2)CC1`, the “% Inhibition” value was 43%. With `Cc1ccc(NC(=O)N2CCC(=O)CC2)cc1Br` the figure was -4%; with `CCN(CC)CCC1C(=O)N(c2ccccc2)C(=O)N(c2ccccc2)C1=O`, 4%; with `COc1ccc(-c2ccccc2N2CCNCC2)c2ccc(C)nc12`, -4%. With `Clc1cccc(CCN[C@H]2CCOC3(CCOCC3)C2)c1` the figure was 7%. As for `COc1cc(=O)c(C(=O)N2CCC3(CC2)OCCO3)nn1-c1ccc(C)cc1`, the “% Inhibition” value turned out to be -5%. Take `Clc1ccc(C2CC(c3cccnc3)Nc3nnnn32)cc1` (configuration not stated): the “% Inhibition” value is on record as -10%. Under `COC(=O)C(O)(c1ccc2c(c1)C(O)(C(F)(F)F)C(=O)N2C(C)C)C(F)(F)F` (configuration not stated) stands 8%. With `c1cc(-n2cnnn2)ccc1N[C@H]1CN2CCC1CC2` the figure was -14%; with `CC[C@H]1C[N@@]2CC[C@H]1C[C@@H]2COC(=O)Nc1ccc(C(C)(C)C)cc1`, 4%; with `O=C1O[C@@H]2CCN(Cc3ccccc3)[C@H]1C2`, -15%.

On to `O=C1N(c2ccccc2)C(=O)C2(Cc3cc(C(F)(F)F)ccc3N3CCC(c4ccccc4)CC32)C(=O)N1c1ccccc1` (configuration not stated), for which the “% Inhibition” value stood at 4%.

Turning to `Cc1cccc(CN(C)C)c1OC(=O)N(C)C`, the “% Inhibition” value stood at -9%. Under `CC(C)N1CCN(c2nc3nc[nH]c(=O)c3s2)CC1` stands 4%. Regarding `CC1CCCCC1N1CCN(C(=O)COc2ccc(Br)cc2)CC1` (configuration not stated), the “% Inhibition” value was 3%. With `Cc1cc(C(=O)NC2CC(C)n3ccnc32)nn1C(C)C` (configuration not stated) the figure was 58%; with `COC(=O)[C@H]1CN(Cc2noc(C)n2)C[C@@H]1c1ccc(F)cc1F`, -20%. In the case of `c1cc(N2CC[C@@]3(CCCNC3)C2)c2sccc2n1`, the “% Inhibition” value came out at 99%. Under `CN(C)C(=O)CCCn1ccc(NC(=O)C2C(C)(C)C2(C)C)n1` stands -18%; under `COc1cccc(CNC(=O)N2CC[C@@H]3CCN(C)C[C@@H]32)n1`, -2%.

As for `CCn1nccc1CNCCc1ccccc1`, the “% Inhibition” value is listed as 4%. With `COc1snc(C(Cl)(Cl)Cl)c1Cl` the figure was -2%; with `CC[C@H]1C[N@@]2CC[C@H]1C[C@@H]2COC(=O)Nc1ccccc1`, 3%.

With `C=CCCC(CN1C[C@H]2CC=CC[C@H]2C1)Oc1ncc(F)cn1` (some centres not stated), the “% Inhibition” value stood at 77%. Under `O=C1CO[C@H]2CCN(Cc3cn4ccc(Br)cc4n3)C[C@@H]2N1` stands 1%; under `O=C(N1CCN(C(c2ccccc2)c2ccccc2)CC1)C(O)(c1ccccc1)c1ccccc1`, -4%; under `COc1ccc(-c2cc([C@H]3CN4CC[C@H]3C[C@@H]4CNC(=O)C3CCCCC3)n(C)n2)cc1OC`, -9%. With `CN1CC[C@]2(CCN(c3ccnc4ccsc34)C2)C1` the figure was 99%. Under `CC1CN2CCCC2CN1C(=O)c1cc(C2CC2)on1` (configuration not stated) stands -17%. Regarding `Cc1nc(Cn2nc(C(C)(C)C)oc2=O)oc1C`, the “% Inhibition” value was found to be 0%. Take `O=C(c1ccccc1)c1cc(Cl)ccc1NC(=O)[C@H]1CC(=O)N(c2ccc(F)cc2)C1`: the “% Inhibition” value worked out at 85%.

For `C[N+]12CCC(CC1)[C@@H](C(O)(c1cccc(Cl)c1)c1cccc(Cl)c1)C2`, the “% Inhibition” value worked out at 24%. Consider `CC(C)c1nc(CC(=O)N2CCN(Cc3nnc4n3CCCCC4)CC2)cs1`, for which the “% Inhibition” value is -12%.

Regarding `CNc1snc(C)c1C(=O)N1CCC(C(=O)OC)(c2ccccc2)CC1`, the “% Inhibition” value was -2%. On to `O=C1C2CCN(CC2)[C@H]1Cc1ccc(Cl)cc1`, for which the “% Inhibition” value came to 4%. Regarding `O=c1c2cc(Cl)ccc2nc(-c2cccnc2)n1-c1ccc(Br)cc1`, the “% Inhibition” value came to 0%.

On to `CN1CCN(CCO[C@@H](c2cccc(Cl)c2)c2ccccc2Cl)CC1`, for which the “% Inhibition” value is reported as 0%. `Cc1cc(=O)c(OCC(=O)N2CCN([C@@H](c3ccccc3)c3ccc(Cl)cc3)CC2)c[nH]1`: the “% Inhibition” value is listed as 63%. Turning to `CCCCC1(CCCC)C(=O)NC(=Nc2ccc(C)cc2)NC1=O`, the “% Inhibition” value is -18%. With `CC(=O)N1N=C(c2cccnc2)O[C@H]1c1ccc(F)cc1` the figure was -10%. Under `CC(Cc1ccccc1)NC1CN2CCC1CC2` (configuration not stated) stands 1%. Under `Cn1cc(/C=C2\CC3C4CCC5CCCCC5(C)C4CCC3(C)C2O)cn1` (configuration not stated) stands 0%; under `CCC1(CC)C(=O)N(CN2CCCC2=O)C(=O)N(CN2CCCC2=O)C1=O`, -17%; under `CCCC(=O)N(C1=CC2CCC(C1)N2C)c1ccccc1` (configuration not stated), 1%. For `CCC(CC)c1cc([C@H]2CN3CC[C@H]2C[C@@H]3CO)nc(-c2ccncc2)n1`, the “% Inhibition” value was 26%. With `CCOc1ccccc1N1C(=O)NC(=O)[C@@]2(Cc3cc(C)ccc3N(C)C2)C1=O`, the “% Inhibition” value came to -10%. Under `O=C1N[C@](c2ccccc2)(C(F)(F)F)c2ccc3ccccc3c2O1` stands 5%; under `CC(=O)N(C1CCN(Cc2ccccc2)CC1)C1(C(=O)Nc2ccc3[nH]ccc3c2)CCN(C)CC1`, 35%. With `COc1cc(OCC(=O)N2CCN([C@@H](C)Cc3ccccc3)CC2)cc(OC)c1OC` the figure was 8%; with `CN(C)S(=O)(=O)Nc1cccc(OC(=O)N2CCOCC2)c1`, -10%.

As to `CC1CCNC(=O)C1NC(=O)Nc1ccc(C#N)c(C(F)(F)F)c1` (configuration not stated), the “% Inhibition” value is on record as 8%. Under `CCN1CCC[C@H](NC(C2CCC2)C2CCC2)C1` stands -3%; under `Nc1ccc(N2CCN3CCC[C@H]3C2)cc1`, 8%.

Consider `Cc1ccc(C(O)(c2ccc(C)c(C)c2)[C@H]2C[N@]3CC[C@@H]2CC3)cc1C`, for which the “% Inhibition” value is reported as 6%.

For `CN1CCC2CCN(C(=O)c3cc(C4CC4)on3)C2C1` (configuration not stated), the “% Inhibition” value turned out to be 2%. With `CCC(CC)c1cc([C@H]2CN3CC[C@H]2C[C@@H]3CNS(=O)(=O)Cc2ccccc2)nc(-c2ccncc2)n1` the figure was 63%; with `O=S(=O)(NC12CCCC1CNC2)c1onc(C2CC2)c1Cl` (configuration not stated), 95%. With `CCCS(=O)(=O)NC[C@H]1C[C@@H]2CCN1C[C@@H]2c1cc(C(CC)CC)nc(-c2ccncc2)n1` the figure was 18%; with `Cn1nc(OC(=O)Nc2ccccc2)cc1C(F)(F)F`, 6%; with `O=C(NCc1cc(F)cc(F)c1)c1cn(Cc2ccc(F)cc2)nn1`, -15%. Under `Cc1cc(C(F)(F)F)c2c(C(N)=O)cn(C(C)(C)C)c2n1` stands 2%; under `FC1(F)C[C@@H](COc2cccnc2)N(C2CCCCC2)C1`, 3%.
